# Hit rate of the full screen: of about 300,000 compounds, about 37,000 (12%) were called active. Cut-off read from the data, not from the text of the source: active = max response mostly above about 13% (no sharp cut-off); inactive = mostly below about 14%. What follows is part of a selection rich in actives, with near analogues and random picks from the rest.
# Assay: Cycloheximide Counterscreen for Small Molecule Inhibitors of Shiga Toxin; note: read at 38.3 µM for the half of the compounds with a filed dose; 0% is about no effect
# Details: cell reporter, cycloheximide protein synthesis inhibition counterscreen; hits give high values
row,Structure (SMILES),max response
1,CC(NC(=O)c1ccc(N2CCNCC2)c([N+](=O)[O-])c1)C12CC3CC(CC(C3)C1)C2 (stereo unspecified),-1.62% (inactive)
2,O=C(CCS(=O)(=O)Cc1ccccc1)Nc1ccc2c(c1)OCCO2,-1.91% (inactive)
3,Fc1ccc(Cn2nnnc2C(c2cccs2)N2CCCCCC2)cc1 (stereo unspecified),0.541% (inactive)
4,COc1cc([C@H](Cc2ccccc2)NC(C)=O)oc(=O)c1,-1.33% (inactive)
5,O=C(CCCc1ccccc1)NCc1ccccc1,28.4% (active)
6,O=C(COC(=O)c1cc2c(s1)CCCC2)NCc1ccccc1Cl,-0.034% (inactive)
7,O=C(Nc1cccc(Cl)c1)OCc1ccccn1,26.4% (inactive)
8,Cc1sc2ncnc(Sc3nc4ccccc4s3)c2c1C,-3.1% (inactive)
9,COc1ccc(OC)c(NC(=S)N2CCc3ccccc3C2)c1,9.77% (inactive)
10,COc1ccc(S(=O)(=O)N(C)CC(=O)N2CCCC2)cc1,-3.08% (inactive)
11,CCCCOc1ccc(N(CC(=O)NCC2CCCO2)C(=O)CCC(=O)Nc2cc(C)ccn2)cc1 (stereo unspecified),-1.91% (inactive)
12,C/C(CC(=O)Nc1cccc(C(F)(F)F)c1)=N\NC(=O)C(=O)NCC(C)C,-3.56% (inactive)
13,O=C(O)c1ccc(/C=C2\SC(=S)N(NC(=O)c3ccc(Br)cc3)C2=O)cc1,-2.52% (inactive)
14,CCOC(=O)Cc1csc(NC(=O)Nc2ccccc2)n1,21.8% (active)
15,Cc1c(OC(C)C(=O)N[C@@H](Cc2ccccc2)C(=O)O)ccc2c3c(c(=O)oc12)CCCC3 (stereo partly specified),-2.81% (inactive)
16,CC1=NN(Cc2ccccc2)C(=O)/C1=C/c1ccc(N(C)C)cc1,3.72% (inactive)
17,O=C(Nc1cccnc1Cl)c1cc(-c2cccc(Cl)c2)on1,-5.45% (inactive)
18,COc1ccc(CCNc2cc(C)nc3c(-c4ccc(Cl)cc4)c(C)nn23)cc1OC,-1.95% (inactive)
19,CCOC(=O)/C(=N\Nc1ccccc1Cl)N(C)C1CCS(=O)(=O)C1 (stereo unspecified),-5.92% (inactive)
20,CC1CCCN(CCOCCOc2ccccc2-c2ccccc2)C1 (stereo unspecified),-1.97% (inactive)
21,O=C(NCC1CCCO1)c1ccc2ccccc2n1 (stereo unspecified),29.9% (active)
22,Fc1ccc(CNc2nc3ccccc3n3nnnc23)cc1,13.3% (active)
23,O=C(NNC(=O)C1C2CCC(C2)C1C(=O)O)c1ccc(Cl)cc1 (stereo unspecified),17.2% (active)
24,O=C(Nc1cccc(F)c1)c1ccc(S(=O)(=O)N2CCCC2)cc1,-1.88% (inactive)

row,Structure (SMILES),max response
1,O=c1[nH]c(CN2CCN(S(=O)(=O)c3ccc4c(c3)OCCO4)CC2)nc2sc3c(c12)CCCC3,-1.21% (inactive)
2,Cc1cc(C(=O)OCC(=O)N2c3ccccc3NC(=O)C2(C)C)c(C)n1-c1ccccc1,-2.79% (inactive)
3,CCn1cc(S(=O)(=O)c2cccc(C)c2)c(=O)c2cc(F)c(N3CCN(C)CC3)cc21,-2.21% (inactive)
4,O=C(O)c1cccc(N2C(=O)Nc3ccccc3N2O)c1,24.6% (active)
5,O=C(Cc1cccc2ccccc12)NNC(=O)Nc1ccc(Cl)cc1,28.4% (active)
6,O=C(NCCNc1ccc([N+](=O)[O-])cc1Cl)c1ccccc1F,12.9% (inactive)
7,Cc1nc(NC2=NC(C(=O)Nc3ccc(Cl)cc3)CC(=O)N2)nc2ccccc12 (stereo unspecified),-1.93% (inactive)
8,Cc1cc(C)c2c(Cn3ccnc3)cc(=O)oc2c1,-3.34% (inactive)
9,O=C(/C=C/c1ccco1)Nc1ccc(Oc2ccccc2)cc1,37.9% (active)
10,COc1ccc2c(c1)C=CC1(O2)N(CCO)c2ccccc2C1(C)C (stereo unspecified),26% (active)
11,COc1cccc2[nH]c(C(=O)NCCc3ccccc3)cc12,42.7% (active)
12,COc1ccc(Nc2nnc(C)c3ccccc23)cc1,29.8% (active)
13,Cn1c(N)c(C(=O)COC(=O)/C=C/c2ccc(OC(F)F)cc2)c(=O)n(C)c1=O,9.63% (inactive)
14,CCC(=O)N1c2ccc(S(=O)(=O)NCc3ccco3)cc2CC1C (stereo unspecified),19.8% (inactive)
15,Cc1c(CCO)sc[n+]1CC(=O)OC12CC3CC(CC(C3)C1)C2,-2.92% (inactive)
16,Nc1c(C(=O)c2cccs2)sc2nsc(SCCN3CCCCC3)c12,24.4% (active)
17,O=C(O)c1ccc(NC(=O)c2ccc(COc3ccc(Cl)cc3)o2)cc1,2.26% (inactive)
18,COc1ccc(C(=O)NCCCN2CCOCC2)cc1Br,0.527% (inactive)
19,COc1cc(/C=N/NC(=O)c2ccc(N3CCCC3=O)cc2)ccc1O,36% (active)
20,O=c1c2c3c(sc2n(CCN2CCCC2)c(=O)n1Cc1ccccc1)CCCCC3,-3.62% (inactive)
21,Cc1ccc(NS(=O)(=O)c2ccc(C(C)(C)C)cc2)cn1,-1.83% (inactive)
22,O=C(NCCN1C(=O)S/C(=C\c2cccnc2)C1=O)c1ccc(S(=O)(=O)N2CCCC2)cc1,7.82% (inactive)
23,COC(=O)C1=C(C)N(C)C(=O)NC1c1ccc([N+](=O)[O-])o1 (stereo unspecified),-2.81% (inactive)
24,CCOC(=O)c1cnc(SCc2nc(N)nc(Nc3ccc(OC)cc3)n2)nc1N,19.8% (inactive)

row,Structure (SMILES),max response
1,Cc1ccc(O)c(NC(=S)NC(=O)COc2ccc(Br)cc2)c1,-1.57% (inactive)
2,CC1CCCCC1NC(=O)CO/N=C/c1ccc(OC(F)F)cc1 (stereo unspecified),1.26% (inactive)
3,C=CCc1c(C)nc2cc(-c3ccccc3)[nH]n2c1=O,37% (active)
4,Cc1[nH]c2ccccc2c1C(=O)COC(=O)c1c(-c2ccccc2)noc1C,-1.13% (inactive)
5,COc1cccc(-c2nc(CS(=O)CC(=O)NCc3ccc(F)cc3)c(C)o2)c1 (stereo unspecified),-2.32% (inactive)
6,O=C(COc1ccc(Cl)cc1Cl)NCCCNC(=O)c1cnccn1,-1.68% (inactive)
7,Oc1ccc(-c2nncn2-c2ccccc2)cc1,1.52% (inactive)
8,CC1CCN(S(=O)(=O)c2ccc3c(c2)n(C)c(=O)n3C)CC1,2.78% (inactive)
9,CCc1ccc(Oc2nc([N+](=O)[O-])nn2C)cc1,-1.09% (inactive)
10,O=C(C1CCCO1)N1CCN(C(=S)Nc2cccc(Cl)c2)CC1 (stereo unspecified),2.71% (inactive)
11,COc1ccccc1C(=O)N1CCN=C1SCc1cccnc1,0.58% (inactive)
12,Cc1noc(C)c1COC(=O)c1cc2ccccc2cc1O,-1.04% (inactive)
13,COc1ccc(C(=O)Nc2ccccc2C(=O)NCc2ccco2)cc1,-2.2% (inactive)
14,O=S(=O)(NCC1OCCc2ccccc21)c1ccccc1 (stereo unspecified),1.35% (inactive)
15,CCCCC(=O)Nc1ccccc1N1CCN(c2ccc(F)cc2)CC1,5.13% (inactive)
16,O=[N+]([O-])c1cccc(/C([O-])=C(/C(=S)Nc2ccccc2F)[n+]2ccccc2)c1,44.3% (active)
17,O=C(CSC(=S)N1CCOCC1)c1cc(Br)cc(Br)c1O,-5.21% (inactive)
18,COc1ccc(CN(C)C(=O)Cc2ccsc2)c(OC)c1OC,-2.85% (inactive)
19,CC(CC(=O)N1CCN(c2ccccc2)CC1)S(=O)(=O)c1ccc2c(c1)NC(=O)CS2 (stereo unspecified),1.2% (inactive)
20,O=C(Nc1ncc2c(n1)CC(c1ccco1)CC2=O)c1ccc(Cl)cc1 (stereo unspecified),-2.44% (inactive)
21,Cc1cc2nc(C)n(CCCNC(=O)Nc3ccccc3)c2cc1C,-3.47% (inactive)
22,O=c1[nH]c(=S)n(C2CC2)c(O)c1/C=N/N1CCOCC1,-4.88% (inactive)
23,COc1ccc(Cl)cc1C(=O)NNC(=S)NC(=O)/C=C/c1ccco1,0.62% (inactive)
24,CC1CCN(S(=O)(=O)c2nnc(NC(=O)COc3ccccc3F)s2)CC1,-2.77% (inactive)

row,Structure (SMILES),max response
1,Cc1cc(C)c(NC(=O)CSc2nc3ccncc3[nH]2)c(C)c1,8.2% (inactive)
2,Cn1cnc(S(=O)(=O)Nc2ccc3c(c2)OCCO3)c1,-2.48% (inactive)
3,COc1ccc2nc(/N=C(\N)NC(=O)Nc3ccccc3)nc(C)c2c1,21.4% (active)
4,COc1cccc(C(=O)c2sc3nc(-c4ccccc4)cc(C(F)(F)F)c3c2N)c1,10.5% (inactive)
5,S=C(Nc1ccc(Cl)cc1Cl)N1CCCC1,60.1% (active)
6,Cc1ccccc1CC1(CO)CCCN(Cc2ccc3c(c2)OCCO3)C1 (stereo unspecified),-2.18% (inactive)
7,CCCCCCCCCOC1OC(CO)C(O)C(O)C1NC(C)=O (stereo unspecified),2.49% (inactive)
8,CCOC(=O)c1ccc(N/C(=N/S(=O)(=O)c2ccccc2)c2ccccc2)cc1,10.2% (inactive)
9,COc1ccc(C)cc1NC(=O)NCc1ccccn1,-3.22% (inactive)
10,CN1CCN(CCCCOc2ccccc2-c2ccccc2)CC1,-2.52% (inactive)
11,C/C(=N\NC(=O)C(N)=O)c1ccc2c(c1)OCCO2,15.2% (inactive)
12,O=C(NCc1cccnc1)c1nc(-c2cccs2)no1,13.1% (inactive)
13,COc1ccc(NC(=O)CC2COc3ccccc3O2)c(OC)c1 (stereo unspecified),24.3% (active)
14,CCCC(C)NC(=O)C1CCN(C(=O)C2CC(=O)N(c3ccc(C)cc3)C2)CC1 (stereo unspecified),-4.68% (inactive)
15,O=C(CSc1nc2ccc([N+](=O)[O-])cc2[nH]1)c1ccc(Cl)cc1,3.9% (inactive)
16,O=C(CCNC(=O)C1CCN(S(=O)(=O)c2ccccc2)CC1)NC1CC1,11.4% (inactive)
17,Cc1ccc(S(=O)(=O)c2c[nH]c3ccc(Cl)cc3c2=O)cc1,-0.873% (inactive)
18,O=C(NCc1ccccc1Cl)c1ccc2c(=O)n(CC3CCCO3)c(=S)[nH]c2c1 (stereo unspecified),-1.12% (inactive)
19,CC(C)CCNC(=O)c1ccc2c(Cl)c3c(nc2c1)CCC3,48.4% (active)
20,Cc1ccc(OCC(=O)Nc2ccc(-c3nc4ncccc4o3)cc2)cc1,-0.121% (inactive)
21,COc1ccc(-c2[nH]nc(-c3ccccc3)c2-c2nc3ccccc3[nH]2)cc1,-1.76% (inactive)
22,O=C(CCCOc1ccccc1)NCc1ccco1,8.48% (inactive)
23,Cc1ccc(C2SCC(=O)N2c2ccccc2)cc1 (stereo unspecified),16.9% (active)
24,COC(=O)c1cccc(N(CC(=O)NCC2CCCO2)C(=O)CCC(=O)Nc2cc(C)on2)c1 (stereo unspecified),-2.44% (inactive)

# From PubChem BioAssay AID2314 (National Center for Advancing Translational Sciences (NCATS), 2010)
